Hits are enriched below; roughly 1% of the tested compounds scored in any of these assays.
E-sel TNF inh: TNF alpha driven E-selectin expression inhibition. actives 0.71% (n = 120,000). HUVEC TNFa-induced E-selectin immunofluorescence, high content. inhibition, % at 2 µM;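 active means inhibition above the batch mean plus 3 SD, and confirmed as a hit on visual image review, cut at about 43% in these data; inconclusive means passes the inhibition cutoff but fails visual image review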;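 further: 0% = TNF-stimulated DMSO wells and 100% = unstimulated control wells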
VCAM1 TNFa inh: reduces TNF alpha induced VCAM1 expression in HUVEC. HUVEC TNFa-induced VCAM-1 immunofluorescence, high-content imaging. inhibition, % at 2 µM. actives 0.48% (n = 95,000);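 active means inhibition above the batch mean plus 3 SD, with images confirmed as a hit by eye, cut at about 37% in these data; inconclusive means inhibition above that limit but hit not confirmed in images; inactive means inhibition not above that limit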;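 further: 0% = TNF-stimulated DMSO wells and 100% = unstimulated control wells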
F-actin modifier: modifiers of cytoskeleton assembly. actives 0.18% (n = 91,000). inhibition, % at 2 µM. AID 836. HUVEC TNFa F-actin phalloidin imaging, high content;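 active means inhibition above the batch mean plus 3 SD and confirmed as a hit by visual image inspection, cut at about 30% in these data, passing the limit was not always enough; inconclusive means above the inhibition threshold but rejected on visual inspection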
TNFa cytotox: toxic to HUVEC cells under TNF alpha stimulation; HUVEC TNFalpha-stimulated, Hoechst cell count, imaging; cell count reduction, % at 2 µM; actives 0.17% (n = 93,000);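 active means cell count reduction exceeding the screen mean by over 5 SD, scaled to untreated wells per plate, cut at about 78% in these data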;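 further: cells counted after 24 h of TNF alpha exposure following the 1 h pretreatment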
The depositor's hits bear a star.

Screening COc1cccc(N2C(=O)C3CCCN3C2c2ccc(Cl)cc2)c1 (stereo unspecified) returned VCAM1 TNFa inh 5, F-actin modifier 1 and TNFa cytotox -19.
Screening CCS(=O)(=O)N1CCCC(C(=O)NCc2cccc(OC)c2)C1 (stereo unspecified) returned E-sel TNF inh 53*, VCAM1 TNFa inh 27, F-actin modifier 3 and TNFa cytotox 11.
Cc1ccc(N2CC(C(=O)Nc3ccc(N(C)C)cc3)CC2=O)cc1C (stereo unspecified) was read as E-sel TNF inh 5, VCAM1 TNFa inh -22, F-actin modifier -4 and TNFa cytotox 0.
O=C(N/N=C/C(Br)=C\c1ccccc1)c1n[nH]c2c1CCC2 was read as E-sel TNF inh 57, VCAM1 TNFa inh 91*, F-actin modifier -10 and TNFa cytotox 69.
`Cc1ccccc1-c1c(C)oc2cc(O)ccc2c1=O` gave E-sel TNF inh 0, VCAM1 TNFa inh 8, F-actin modifier 50 and TNFa cytotox -7.
For CCN(CC)c1ccc(C2=NNC(=O)CC2C)cc1[N+](=O)[O-] (stereo unspecified) the results were E-sel TNF inh -39, VCAM1 TNFa inh 78*, F-actin modifier -53 and TNFa cytotox 52.
Clc1ccc(CSc2ncccn2)cc1 was read as E-sel TNF inh -6, VCAM1 TNFa inh 4, F-actin modifier -3 and TNFa cytotox -4.
O=C(Nc1ccc(Cl)c(Cl)c1)N1CCSCC1 was read as E-sel TNF inh -3, VCAM1 TNFa inh -28, F-actin modifier -10 and TNFa cytotox -16.
COCCCNC(=O)CN1C(=O)c2ccccc2C1=O was read as E-sel TNF inh 66*, VCAM1 TNFa inh -22, F-actin modifier 11 and TNFa cytotox -20.
`Cc1ccc2[nH]c3c(c2c1)CCC3=O` gave E-sel TNF inh 3, VCAM1 TNFa inh 50*, F-actin modifier 15 and TNFa cytotox 2.
O=C(O)c1ccc(S(=O)(=O)c2ccc3c(c2)C(=O)N(Cc2ccco2)C3=O)cc1 was read as E-sel TNF inh 1, VCAM1 TNFa inh 12, F-actin modifier -6 and TNFa cytotox -22.
`O=C(CSC1CC(=O)N(c2ccc(C(=O)O)cc2)C1=O)Nc1ccc(Cl)cc1` (stereo unspecified) gave E-sel TNF inh -45.
Screening O=C(NCc1ccc2c(c1)OCO2)c1cc2ncc(Br)cn2n1 returned E-sel TNF inh 6, VCAM1 TNFa inh 12, F-actin modifier 18 and TNFa cytotox -11.
`COc1ccc(Br)cc1C(=O)Nc1ccc(O)cc1` gave E-sel TNF inh -11, VCAM1 TNFa inh -4, F-actin modifier 10 and TNFa cytotox 0.
Screening Cc1cccc2c1NC(C)CC2C (stereo unspecified) returned E-sel TNF inh 39, VCAM1 TNFa inh -22, F-actin modifier -9 and TNFa cytotox 3.
`Cc1nc(=O)c(-c2ccccc2)c(C)n1-c1ccc(S(N)(=O)=O)cc1` gave E-sel TNF inh 100*, VCAM1 TNFa inh 12, F-actin modifier -9 and TNFa cytotox -24.
NC(=O)Cc1ccc(C(=O)c2ccc(Cl)cc2)s1 was read as E-sel TNF inh -10.
For CCOC(=O)c1sc2nc(CSc3nc4ccccc4n3CC)[nH]c(=O)c2c1C the results were E-sel TNF inh 77*, VCAM1 TNFa inh -10, F-actin modifier -26 and TNFa cytotox -4.
For CC(c1ccco1)N(C(=O)c1ccc(Cl)s1)c1ccccn1 (stereo unspecified) the results were VCAM1 TNFa inh 11, F-actin modifier -5 and TNFa cytotox -45.
`COc1ccc(-c2nc(N)nc(C)c2Oc2ccccc2Br)c(O)c1` gave E-sel TNF inh -14, VCAM1 TNFa inh -7, F-actin modifier -2 and TNFa cytotox -8.
For Cc1ccc(S(=O)(=O)N2CCC(C(=O)N/N=C/c3ccncc3)CC2)cc1 the results were E-sel TNF inh -4.
For CC(C(=O)O)C1SC(=O)NC1=O (stereo unspecified) the results were E-sel TNF inh 70*, VCAM1 TNFa inh 2, F-actin modifier 4 and TNFa cytotox -15.
`COC(=O)C1=NN(c2cccc(C)c2)C2C(=O)N(c3ccccc3OC)C(=O)C12` (stereo unspecified) gave E-sel TNF inh 73*.
`Cc1cc(C)cc(OCC(=O)Nc2nonc2NC(=O)COc2cc(C)cc(C)c2)c1` gave E-sel TNF inh -11, VCAM1 TNFa inh 78*, F-actin modifier -32 and TNFa cytotox 76.
`O=C(CN1CCOCC1)Nc1ccc(OCc2ccccc2)cc1` gave E-sel TNF inh 38, VCAM1 TNFa inh -1, F-actin modifier -19 and TNFa cytotox 7.
For CCc1nc(SCc2ccc(C(=O)OC)o2)c2c(=O)n(C)c(=O)n(C)c2n1 the results were E-sel TNF inh -2, VCAM1 TNFa inh -3, F-actin modifier -5 and TNFa cytotox 2.
Cc1c(NC(=O)c2c(F)cccc2F)c(=O)n(-c2ccccc2)n1C was read as E-sel TNF inh 30, VCAM1 TNFa inh 8, F-actin modifier 1 and TNFa cytotox -9.
For Cc1cc(NC(=O)CSc2nnnn2C)n(-c2ccccc2)n1 the results were E-sel TNF inh 14, VCAM1 TNFa inh -6, F-actin modifier 35* and TNFa cytotox -52.
For Cc1ccc(CNC(=O)CCc2nc3ccccc3c(=O)[nH]2)cc1 the results were E-sel TNF inh 62*.
`CCCc1nnc(SCC(=O)O)n1/N=C/c1ccc2c(c1)OCO2` gave E-sel TNF inh -6, VCAM1 TNFa inh 48* and TNFa cytotox 49.
For C/C(=N\O)c1ccc2c3ccccc3n(C)c2c1 the results were VCAM1 TNFa inh 41*, F-actin modifier -22 and TNFa cytotox 29.
For Cc1ccc(N2C(=O)C3C4C=CC(CNC(=S)Nc5ccc(F)cc5)(O4)C3C2=O)cc1 (stereo unspecified) the results were E-sel TNF inh 68*.
For COc1cccc(C(C(=O)NC(C)(C)C)N(CC(C)C)C(=O)CCC(=O)Nc2cc(C)on2)c1OC (stereo unspecified) the results were E-sel TNF inh -17.
`CC(Oc1ccc(Cl)cc1Cl)C(=O)NNC(=O)C(=O)N1CCCCC1` (stereo unspecified) gave E-sel TNF inh 5.
Screening CCN(/N=C/c1ccc(Cl)cc1)c1cc(=O)n(C)c(=O)[nH]1 returned E-sel TNF inh 62*.
`Cc1cc(C)n(C(=O)c2ccc(NC(=O)C3COc4ccccc4O3)cc2)n1` (stereo unspecified) gave E-sel TNF inh -11, VCAM1 TNFa inh 98*, F-actin modifier inconclusive and TNFa cytotox 85*.
For COc1ccc(Cn2nnnc2C(c2cccs2)N2CCSCC2)cc1 (stereo unspecified) the results were VCAM1 TNFa inh 87*, F-actin modifier -103 and TNFa cytotox 88*.
`Cc1csc(NC(=O)CCN2C(=O)c3ccccc3S2(=O)=O)n1` gave E-sel TNF inh 5, VCAM1 TNFa inh 22, F-actin modifier -5 and TNFa cytotox 0.
For O=C(O)CCC(=O)Nc1ccc(Br)c(Cl)c1 the results were E-sel TNF inh 75*, VCAM1 TNFa inh 19, F-actin modifier 0 and TNFa cytotox -5.
`O=C(NCC1CC1)C1CCCN(S(=O)(=O)c2ccc(-n3cnnn3)cc2)C1` (stereo unspecified) gave E-sel TNF inh 62*, VCAM1 TNFa inh 9, F-actin modifier 37 and TNFa cytotox -1.
Screening CC(C)(C)SCCNC(=O)CN(c1ccc(F)cc1)S(C)(=O)=O returned VCAM1 TNFa inh 90*, F-actin modifier -36 and TNFa cytotox 79*.
C=CS(=O)(=O)c1ccc(Oc2ccc(S(=O)(=O)C=C)cc2)cc1 was read as E-sel TNF inh 100*.
CCOC(=O)c1[nH]c(C)c(C(=O)OCC)c1C was read as VCAM1 TNFa inh -9, F-actin modifier -14 and TNFa cytotox 2.
`Cn1cc(Cl)c(C(=O)NC(=S)Nc2sc3c(c2C#N)CCCCC3)n1` gave E-sel TNF inh 29.
